About 83,000 compounds went through this panel and 20% of them were active in at least one assay; those are over-represented in the sample as a whole.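 Results are percent growth after 48 hours of single-concentration exposure. 100 means growth as in untreated cells, lower positive values show inhibition; negative values down to -100 show cell death.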 Activity calls are given as the source filed them. The calls were made as follows: active = growth percent below 10; inactive = the rest.
system: SF-295 CNS; experiment: NCI-60 one-dose screen, 48 h (100 = growth as untreated, 0 = no growth, -100 = all killed); conditions: 10 µM unless noted

| SMILES | growth |
| --- | --- |
| COc1cc2c3c(c1)nc(C)n3CCC2 | 95.8% (inactive) |
| Cc1sc2c(c1C)c(=O)nc1c(-c3nc4ccccc4s3)n[nH]n12 | 92.3% (inactive) |
| COc1cc2c(cc1OCCCCCN1CCN(c3ncnc4ccccc34)CC1)N=CC1CCCN1C2=O (centres undefined) | -39.7% (active) |
| COc1cc2c(cc1OCCCCN1CCN(CC(=O)Nc3ccc(Cl)cc3C(=O)c3ccccc3Cl)CC1)N=CC1CCCN1C2=O (centres undefined) | -94.6% (active) |
| CCOC(=O)C1=C(C)NC(=O)NC1c1cc(=O)oc2ccc(C)cc12 (centres undefined) | 96.9% (inactive) |
| COc1ccc2nc3cc(Cl)ccc3c(Nc3ccc(N(C)C)cc3)c2c1 | 86.8% (inactive) |
| C[C@@H](C[C@H](CCO)c1cc(C(F)(F)F)cc(C(F)(F)F)c1)c1ccc2ccccc2c1 | 77.8% (inactive) |
| COc1ccc2c(CCCc3ccc(Cl)cc3Cl)c3[n+](cc2c1OC)CCc1cc2c(cc1-3)OCO2 | -19.3% (active) |
| COc1cc2c(cc1OCCCCCCN1CCN(c3ncnc4ccccc34)CC1)N=CC1CCCN1C2=O (centres undefined) | -45.5% (active) |
| c1cc[n+](Cc2c3ccccc3cc3c2ccc2ccccc23)cc1 | 4.38% (active) |
| CC(C)[C@@H]1CC[C@]2(CO2)[C@@H]2C(=O)OCC(C(=O)O)=C[C@H]21 | 22.2% (inactive) |
| N#Cc1c(NC(=O)c2cccs2)[n+]([O-])c2ccc(F)cc2[n+]1[O-] | 100% (inactive) |
| CC(CCCC(=O)O)c1ccoc1 (centres undefined) | 95.4% (inactive) |
| CCCCCCCC(=O)SCC/C=C/[C@@H]1CC(=O)NCc2nc(co2)C2=N[C@@](C)(CS2)C(=O)N[C@@H](C(C)C)C(=O)O1 | -62.5% (active) |
| Nc1c(C(=O)c2ccccc2)sc2nc(-c3cccs3)ccc12 | 5.01% (active) |
| COc1ccc2c(CCCCC(c3ccccc3)c3ccccc3)c3[n+](cc2c1OC)CCc1cc2c(cc1-3)OCO2 | -84.2% (active) |
| CC(C)(C)C(=O)OCOP(=O)(OCOC(=O)C(C)(C)C)C1CCCN(OC(=O)c2ccccc2)C1=O (centres undefined) | 57.3% (inactive) |
| O=C(Cc1ccccc1)Nc1nnc(NC2CCN(c3nnc(NC(=O)Cc4ccccc4)s3)CC2)s1 | 56.8% (inactive) |
| CCCCCCC1(/C=N/NC(N)=O)NC(=O)NC1=O (centres undefined) | 98.1% (inactive) |
| CC(N)C(Cc1ccc(Cl)cc1)c1ccc(Cl)cc1 (centres undefined) | 84.9% (inactive) |

| SMILES | growth |
| --- | --- |
| CC(C)[C@@H](C)/C=C/[C@@H](C)[C@H]1CCC2=C3C=CC4=CC(=O)CC[C@]4(C)[C@H]3CC[C@@]21C | 94.9% (inactive) |
| CCOC(=O)C1=C(C)N=C2Sc3cc(OC(F)(F)F)ccc3N2[C@H]1c1ccccn1 | 22.2% (inactive) |
| COC(=O)[C@]12CC[C@@H](C)[C@H](C)[C@@H]1C1=CC[C@@H]3[C@@]4(C)C(c5cnco5)=C[C@@](C)(CO)C4=CC[C@@]3(C)[C@]1(C)CC2 | 31.2% (inactive) |
| C=C1C(=O)O[C@H]2[C@H]1CC/C(Cn1cc(-c3cc(C)c(C)cc3C)nn1)=C\CC[C@@]1(C)O[C@@H]21 | 59.8% (inactive) |
| C=C1C(=O)O[C@H]2[C@H]1CC/C(CNC(=O)c1cc3cc(OC)ccc3[nH]1)=C\CC[C@@]1(C)O[C@@H]21 | 37.6% (inactive) |
| C=CCC(=O)N[C@H](/C=C/C(=O)O)Cc1ccc(-c2cc(Cl)cc(Cl)c2)cc1 | 101% (inactive) |
| NN1C(=O)CSC1=S | 105% (inactive) |
| CC(=O)C(C(C)=O)C(c1ccccc1)C(C(C)=O)C(C)=O | 96.7% (inactive) |
| COc1cc(NCCN(CC(C)C)CC(C)C)c2ncc(C)cc2c1 | 64.6% (inactive) |
| COc1ccc2c(CCC(c3ccccc3)c3ccccc3)c3[n+](cc2c1OC)CCc1cc2c(cc1-3)OCO2 | -15.8% (active) |
| O=C1CC(c2ccc3c(c2)OCO3)c2ncn(-c3ccc(Cl)cc3)c2N1 (centres undefined) | 70.8% (inactive) |
| Clc1nc(Cl)c2ncn(CC#CCn3cnc4c(Cl)nc(Cl)nc43)c2n1 | 5.67% (active) |
| COc1ccc(C2CC(=O)c3c(O)c(OC)c(OC)c(OC)c3O2)c(O)c1 (centres undefined) | 7.86% (active) |
| C[N+](C)(CCOC(c1ccccc1)c1ccccc1)CC(=O)OCc1ccccc1 | 103% (inactive) |
| Nc1c2c(c(O)c3c1=C(CO)C=N3)=NCCS2 | -94.5% (active) |
| Cc1cccc(NC(=O)[C@@H]2c3ccccc3C(=O)N(c3ccc(Cl)cc3)[C@H]2c2ccc(Cl)cc2)n1 | 24.1% (inactive) |
| CC(N)C(Cc1ccccc1)c1ccc(Cl)cc1 (centres undefined) | 83.5% (inactive) |
| C=CCCCC(=O)CCC(=O)OCC1O[C@@H](O[C@@H]2C(O)[C@@H](OC(C)=O)C(C)O[C@H]2O[C@H](CC=C)CCCCC)C(O)[C@@H](OC(=O)/C(C)=C/C)[C@@H]1OC(=O)/C=C/c1ccccc1 (some centres undefined) | -11.9% (active) |
| COc1ccc2c(c1OC)C(=O)O[C@@H]2[C@H]1c2c(c(C#CC#Cc3ccc(F)c(F)c3)c3c(c2OC)OCO3)CCN1C | 95.6% (inactive) |
